One may read the inhibition as the change of the read-out against control, counted positive when it falls.

The target of assay [1] is Serine/threonine-protein kinase pim-2 (Homo sapiens) (UniProt Q9P1W9). To be noted: at 1 µM.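 Also: each value is a mean of the inhibition measurements against the kinase.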
Assay [2] concerns the target Serine/threonine-protein kinase pim-3 (Homo sapiens) (UniProt Q86V86). To be noted: at 0.1 µM.
For assay [3] the target is unchanged. To be noted: at 1 µM.
In assay [4] the target is T1, MAP kinase-activated protein kinase 5 (Homo sapiens) (UniProt Q8IW41).
T1 sequence (whole entry): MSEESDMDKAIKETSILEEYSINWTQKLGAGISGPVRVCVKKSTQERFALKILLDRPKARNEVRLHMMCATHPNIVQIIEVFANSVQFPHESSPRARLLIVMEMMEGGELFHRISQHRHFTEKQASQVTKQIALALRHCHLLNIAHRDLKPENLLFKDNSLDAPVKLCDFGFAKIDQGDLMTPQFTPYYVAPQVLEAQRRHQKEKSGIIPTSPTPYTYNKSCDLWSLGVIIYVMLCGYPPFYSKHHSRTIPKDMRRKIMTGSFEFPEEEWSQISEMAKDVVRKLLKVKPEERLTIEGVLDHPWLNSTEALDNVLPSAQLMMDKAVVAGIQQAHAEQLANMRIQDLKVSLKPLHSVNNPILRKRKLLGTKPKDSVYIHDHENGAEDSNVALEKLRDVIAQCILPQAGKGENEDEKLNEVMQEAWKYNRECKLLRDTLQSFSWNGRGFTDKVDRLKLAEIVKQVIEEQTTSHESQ
Particulars: at 0.1 µM.

For assay [5], the target named is T1, MAP kinase-activated protein kinase 5 (Homo sapiens). Particulars: at 1 µM.
Assay [6] has as its target Serine/threonine-protein kinase SIK1 (Homo sapiens) (UniProt P57059). To be noted: at 0.1 µM.
Assay [7] shares this target. Particulars: at 1 µM.
Assay [8] deals with Serine/threonine-protein kinase SIK2 (Homo sapiens) (UniProt Q9H0K1). To be noted: at 0.1 µM.
Assay [9] shares this target. To be noted: at 1 µM.
Assay [10] has as its target T2, Serine/threonine-protein kinase TBK1 (Homo sapiens) (UniProt Q9UHD2).
T2 sequence (whole entry): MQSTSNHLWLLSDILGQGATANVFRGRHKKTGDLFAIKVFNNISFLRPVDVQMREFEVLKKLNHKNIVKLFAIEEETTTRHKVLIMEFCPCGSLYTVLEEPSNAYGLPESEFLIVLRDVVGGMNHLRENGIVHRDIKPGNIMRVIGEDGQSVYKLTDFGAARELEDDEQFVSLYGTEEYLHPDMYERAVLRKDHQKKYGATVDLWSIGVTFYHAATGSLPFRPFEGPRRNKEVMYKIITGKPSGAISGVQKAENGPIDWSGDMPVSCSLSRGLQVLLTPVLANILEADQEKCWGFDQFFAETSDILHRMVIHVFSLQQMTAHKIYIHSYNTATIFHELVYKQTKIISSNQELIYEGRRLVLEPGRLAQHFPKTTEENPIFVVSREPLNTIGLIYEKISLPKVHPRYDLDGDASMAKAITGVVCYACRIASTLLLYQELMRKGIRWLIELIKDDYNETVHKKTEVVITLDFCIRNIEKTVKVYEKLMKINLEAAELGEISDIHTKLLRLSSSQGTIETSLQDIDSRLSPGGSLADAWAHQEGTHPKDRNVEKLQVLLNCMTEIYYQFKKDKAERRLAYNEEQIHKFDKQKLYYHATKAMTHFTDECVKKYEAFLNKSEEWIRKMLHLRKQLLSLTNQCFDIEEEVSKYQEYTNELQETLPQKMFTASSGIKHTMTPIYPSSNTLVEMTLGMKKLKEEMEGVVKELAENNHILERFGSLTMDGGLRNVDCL
To be noted: at 0.1 µM.

The target of assay [11] is T2, Serine/threonine-protein kinase TBK1 (Homo sapiens). To be noted: at 1 µM.
Assay [12] addresses T3, Testis-specific serine/threonine-protein kinase 1 (Homo sapiens) (UniProt Q9BXA7).
T3 sequence (whole entry): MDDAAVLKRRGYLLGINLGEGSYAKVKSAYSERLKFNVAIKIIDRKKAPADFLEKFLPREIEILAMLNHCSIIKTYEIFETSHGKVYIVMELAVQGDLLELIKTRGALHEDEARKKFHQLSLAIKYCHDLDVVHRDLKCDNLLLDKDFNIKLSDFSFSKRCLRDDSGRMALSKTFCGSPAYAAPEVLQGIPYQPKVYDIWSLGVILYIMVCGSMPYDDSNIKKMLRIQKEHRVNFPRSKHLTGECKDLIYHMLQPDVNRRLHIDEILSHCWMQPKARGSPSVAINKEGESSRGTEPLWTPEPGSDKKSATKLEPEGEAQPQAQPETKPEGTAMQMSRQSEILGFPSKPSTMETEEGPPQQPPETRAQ
Particulars: at 0.1 µM.

In assay [13] the target is T3, Testis-specific serine/threonine-protein kinase 1 (Homo sapiens). To be noted: at 1 µM.
Assay [14] addresses T4, Testis-specific serine/threonine-protein kinase 2 (Homo sapiens) (UniProt Q96PF2).
T4 sequence (whole entry): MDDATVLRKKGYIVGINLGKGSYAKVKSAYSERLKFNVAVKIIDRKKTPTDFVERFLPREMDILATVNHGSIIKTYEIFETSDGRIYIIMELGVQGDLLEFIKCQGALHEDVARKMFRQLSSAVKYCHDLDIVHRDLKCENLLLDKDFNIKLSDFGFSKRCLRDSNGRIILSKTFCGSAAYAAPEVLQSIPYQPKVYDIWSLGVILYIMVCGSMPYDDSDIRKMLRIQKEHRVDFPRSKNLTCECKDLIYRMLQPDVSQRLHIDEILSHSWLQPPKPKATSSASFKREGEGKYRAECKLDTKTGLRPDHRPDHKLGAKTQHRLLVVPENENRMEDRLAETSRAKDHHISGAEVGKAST
Particulars: at 0.1 µM.

Assay [15] deals with T4, Testis-specific serine/threonine-protein kinase 2 (Homo sapiens). Particulars: at 1 µM.
Assay [16] concerns the target Casein kinase I isoform alpha (Homo sapiens) (UniProt P48729). Particulars: at 0.1 µM.
Assay [17] has the same target. Particulars: at 1 µM.
In assay [18] the target is Casein kinase I isoform gamma-1 (Homo sapiens) (UniProt Q9HCP0). Particulars: at 0.1 µM.
Assay [19] has the same target. Particulars: at 1 µM.
For assay [20], the target named is Casein kinase I isoform gamma-2 (Homo sapiens) (UniProt P78368). To be noted: at 0.1 µM.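 Also: values are mean inhibition figures reported as part of the GSK PKIS dataset.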
Chain of Casein kinase I isoform gamma-2 (Homo sapiens) (P78368 whole entry, looked up, canonical isoform): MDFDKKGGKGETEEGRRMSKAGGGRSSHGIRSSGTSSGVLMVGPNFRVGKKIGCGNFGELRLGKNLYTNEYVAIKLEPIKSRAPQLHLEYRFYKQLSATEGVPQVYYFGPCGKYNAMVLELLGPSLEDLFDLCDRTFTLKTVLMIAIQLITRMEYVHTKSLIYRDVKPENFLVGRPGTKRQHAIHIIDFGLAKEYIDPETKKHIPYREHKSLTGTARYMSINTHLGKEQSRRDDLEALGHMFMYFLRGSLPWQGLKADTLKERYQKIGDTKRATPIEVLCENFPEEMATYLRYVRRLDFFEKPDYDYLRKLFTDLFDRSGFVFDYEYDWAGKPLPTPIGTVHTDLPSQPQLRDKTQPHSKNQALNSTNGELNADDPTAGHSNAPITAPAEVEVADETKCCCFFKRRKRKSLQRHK

Chain of Casein kinase I isoform alpha (Homo sapiens) (P48729 2-337 limits assumed): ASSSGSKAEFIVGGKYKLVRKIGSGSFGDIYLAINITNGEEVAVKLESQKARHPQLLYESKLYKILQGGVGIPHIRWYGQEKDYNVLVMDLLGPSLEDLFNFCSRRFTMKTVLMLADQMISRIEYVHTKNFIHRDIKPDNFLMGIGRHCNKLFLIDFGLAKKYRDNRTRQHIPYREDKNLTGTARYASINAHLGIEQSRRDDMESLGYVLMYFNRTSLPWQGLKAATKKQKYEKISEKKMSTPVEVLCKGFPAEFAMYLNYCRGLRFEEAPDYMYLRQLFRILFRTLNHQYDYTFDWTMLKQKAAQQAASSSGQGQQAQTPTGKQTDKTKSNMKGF
Chain of Serine/threonine-protein kinase SIK1 (Homo sapiens) (P57059 whole entry): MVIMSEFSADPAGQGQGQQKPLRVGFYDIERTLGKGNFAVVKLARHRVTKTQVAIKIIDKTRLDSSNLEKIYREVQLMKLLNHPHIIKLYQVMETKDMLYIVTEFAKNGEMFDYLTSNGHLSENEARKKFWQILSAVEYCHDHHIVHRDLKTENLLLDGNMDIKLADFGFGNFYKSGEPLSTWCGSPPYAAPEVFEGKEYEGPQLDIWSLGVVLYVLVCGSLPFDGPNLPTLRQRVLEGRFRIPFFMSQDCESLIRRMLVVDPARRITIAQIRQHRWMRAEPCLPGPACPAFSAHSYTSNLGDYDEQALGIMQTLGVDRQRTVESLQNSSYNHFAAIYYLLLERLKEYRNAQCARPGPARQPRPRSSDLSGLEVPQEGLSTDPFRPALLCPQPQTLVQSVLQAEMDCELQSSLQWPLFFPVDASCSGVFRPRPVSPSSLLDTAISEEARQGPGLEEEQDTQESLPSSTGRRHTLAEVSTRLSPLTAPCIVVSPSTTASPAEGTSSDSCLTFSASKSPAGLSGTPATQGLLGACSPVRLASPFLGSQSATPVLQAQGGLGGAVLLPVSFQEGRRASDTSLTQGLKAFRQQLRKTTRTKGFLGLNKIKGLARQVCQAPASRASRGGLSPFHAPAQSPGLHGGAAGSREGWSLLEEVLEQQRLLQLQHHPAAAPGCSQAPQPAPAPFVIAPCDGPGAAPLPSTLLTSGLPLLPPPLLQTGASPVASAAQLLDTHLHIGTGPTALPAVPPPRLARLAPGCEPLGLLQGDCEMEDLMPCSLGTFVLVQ
Chain of Serine/threonine-protein kinase pim-2 (Homo sapiens) (Q9P1W9 whole entry, looked up): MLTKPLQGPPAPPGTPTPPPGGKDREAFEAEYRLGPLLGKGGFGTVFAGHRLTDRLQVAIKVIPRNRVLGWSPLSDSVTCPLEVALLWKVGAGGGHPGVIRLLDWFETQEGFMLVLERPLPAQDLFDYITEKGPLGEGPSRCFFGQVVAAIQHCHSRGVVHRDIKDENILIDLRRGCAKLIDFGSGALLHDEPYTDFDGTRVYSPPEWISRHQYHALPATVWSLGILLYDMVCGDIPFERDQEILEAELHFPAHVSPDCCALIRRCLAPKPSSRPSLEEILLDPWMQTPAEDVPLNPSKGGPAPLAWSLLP
Chain of Casein kinase I isoform gamma-1 (Homo sapiens) (Q9HCP0 whole entry, looked up, canonical isoform): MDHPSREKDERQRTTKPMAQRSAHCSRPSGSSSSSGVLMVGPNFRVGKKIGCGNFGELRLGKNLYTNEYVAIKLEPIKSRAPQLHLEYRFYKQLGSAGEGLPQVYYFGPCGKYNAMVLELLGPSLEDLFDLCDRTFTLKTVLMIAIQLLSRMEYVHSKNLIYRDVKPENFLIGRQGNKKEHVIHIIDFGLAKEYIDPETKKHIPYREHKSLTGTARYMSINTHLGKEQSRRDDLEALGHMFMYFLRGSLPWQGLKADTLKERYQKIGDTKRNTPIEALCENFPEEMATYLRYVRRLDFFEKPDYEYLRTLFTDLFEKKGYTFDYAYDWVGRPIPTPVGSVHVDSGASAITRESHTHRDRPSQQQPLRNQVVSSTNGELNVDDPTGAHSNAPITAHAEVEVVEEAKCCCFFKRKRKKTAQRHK
Chain of Serine/threonine-protein kinase SIK2 (Homo sapiens) (Q9H0K1 whole entry, looked up): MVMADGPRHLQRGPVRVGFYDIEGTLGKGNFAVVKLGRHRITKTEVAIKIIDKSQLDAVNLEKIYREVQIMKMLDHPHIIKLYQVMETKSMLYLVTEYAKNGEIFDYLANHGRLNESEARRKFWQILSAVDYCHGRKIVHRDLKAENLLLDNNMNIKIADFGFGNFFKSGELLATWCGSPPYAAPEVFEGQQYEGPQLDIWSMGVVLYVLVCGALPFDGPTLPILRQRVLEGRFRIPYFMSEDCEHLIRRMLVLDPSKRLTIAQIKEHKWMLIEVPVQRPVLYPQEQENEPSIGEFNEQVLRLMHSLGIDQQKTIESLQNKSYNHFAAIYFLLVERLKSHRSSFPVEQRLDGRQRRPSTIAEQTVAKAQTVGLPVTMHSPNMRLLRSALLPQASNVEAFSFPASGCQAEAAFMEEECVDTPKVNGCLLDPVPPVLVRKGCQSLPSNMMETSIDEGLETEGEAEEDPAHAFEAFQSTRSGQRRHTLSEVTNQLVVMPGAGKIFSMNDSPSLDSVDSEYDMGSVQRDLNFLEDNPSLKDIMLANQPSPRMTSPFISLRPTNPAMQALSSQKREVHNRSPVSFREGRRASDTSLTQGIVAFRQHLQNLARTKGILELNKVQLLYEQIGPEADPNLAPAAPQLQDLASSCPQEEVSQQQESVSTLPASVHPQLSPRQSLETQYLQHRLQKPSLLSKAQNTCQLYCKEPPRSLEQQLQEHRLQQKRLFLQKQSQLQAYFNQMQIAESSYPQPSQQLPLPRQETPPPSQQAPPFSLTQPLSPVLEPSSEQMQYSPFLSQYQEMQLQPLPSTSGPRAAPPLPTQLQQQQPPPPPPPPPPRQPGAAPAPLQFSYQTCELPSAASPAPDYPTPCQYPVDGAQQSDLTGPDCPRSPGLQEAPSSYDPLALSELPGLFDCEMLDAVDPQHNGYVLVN

As for `COc1cc(C)c(N(C)C(=O)CN(C)C)cc1Nc1nc(Nc2cccc(F)c2C(N)=O)c2cc[nH]c2n1`, the inhibition is -2.78% in assay [1]; -0.52% in [2]; 0.76% in [3]; 0.02% in assay [4]; -1.14% in assay [5]; 3.07% in [6]. Also, the inhibition in [7] turned out to be 5.4%; in assay [8] it was 4.5%; in [9] it was 2.04%; in assay [10], 1.26%; in assay [11], 3.23%; in assay [12] it was 3.79%. Moreover, the inhibition in assay [13] is 16.4%; in [14] it was 1.25%; in assay [15], 4.87%; in assay [16] it was -0.71%; in [17], 6%; in assay [18], -0.75%. In addition, the inhibition in [19] was 11.3%; in [20], -2.38%.

Turning to `NS(=O)(=O)c1ccc(N/N=C2\C(=O)Nc3ccc(-c4cnco4)cc32)cc1`, the inhibition in assay [1] amounted to 24.5%; in [2], 1.42%; in [3], 15.5%; in assay [4] it was 1.08%; in assay [5], 3.26%; in [6] it was 1.71%. Further, the inhibition in [7] was 14.3%; in [8], -1.16%; in assay [9] it was 7.34%; in assay [10], 7.17%; in [11] it was 38.4%; in assay [12], 2.73%. For the same compound, the inhibition in assay [13] was 12.4%; in [14] it was 0.01%; in assay [15] it was 1.76%; in assay [16], 0.46%; in [17], 3.06%; in [18], -2.5%. In addition, the inhibition is -1.7% in [19] and -2.15% in [20].

Take `O=C(Nc1n[nH]c2nc(-c3ccc(O)cc3)c(Br)cc12)C1CC1`: the inhibition in [1] is 75.2%; in [2], 31.9%; in assay [3] it was 73.9%; in [4], 2.42%; in assay [5] it was 3.04%; in [6] it was 6.92%. The inhibition was 17.1% in assay [7]; 14.2% in [8]; 19.9% in assay [9]; 4.12% in assay [10]; 22.6% in assay [11]; 5.99% in assay [12]. In addition, the inhibition in assay [13] came out at 5.96%; in assay [14], 3.73%; in assay [15] it was 4.53%; in assay [16], 4.72%; in assay [17], 5.83%; in assay [18], 4.64%. Moreover, the inhibition in [19] was 5.67%; in [20] it was 4.14%.

Turning to `C/C(Nc1ccc(S(N)(=O)=O)cc1)=C1/C(=O)Nc2ccccc21`, the inhibition is 0.33% in [1]; 0.02% in assay [2]; 1.7% in assay [3]; -0.26% in [4]; 1.08% in assay [5]; -7.25% in assay [6]. The inhibition is -0.38% in [7]; -6.72% in assay [8]; -0.55% in [9]; 0.77% in assay [10]; 4.75% in assay [11]; 0.79% in assay [12]. In addition, the inhibition in assay [13] was 5.46%; in assay [14], -0.65%; in [15], 1.13%; in assay [16] it was 2.64%; in assay [17], 8.53%; in assay [18], -0.74%. Besides, the inhibition was determined as 6.33% in [19] and 1.03% in [20].

As to `COc1ccc2ncn(-c3cc(O[C@H](C)c4ccccc4Cl)c(C(N)=O)s3)c2c1`, the inhibition in assay [1] was -2.83%; in [2] it was 0.05%; in assay [3], 4.48%; in assay [4] it was 1.58%; in [5], 1.26%; in assay [6], 4.44%. The inhibition came to 11.2% in assay [7]; 2.04% in [8]; 0.17% in assay [9]; 2.41% in [10]; 3.86% in [11]; 2.29% in assay [12]. Besides, the inhibition in assay [13] came to 2.54%; in [14] it was 0.96%; in assay [15], 1.28%; in [16] it was 2.14%; in assay [17], 2.16%; in assay [18] it was 0.39%. Also, the inhibition in assay [19] was -0.54%; in [20] it was -0.05%.

Regarding `Cc1ccc(NC(=O)c2ccoc2)cc1-c1ccc(C(=O)NCC2CC2)cc1`, the inhibition in assay [1] is 0.6%; in assay [2], 0.71%; in assay [3], -0.9%; in [4], 0.96%; in [5] it was 0.83%; in [6], 2.51%. For the same compound, the inhibition in [7] was 0.11%; in assay [8], 5.39%; in assay [9], 5.33%; in [10], 0.28%; in assay [11], 0.72%; in [12], 1.46%. For the same compound, the inhibition in [13] is 3.27%; in assay [14], 0.85%; in assay [15] it was 1.22%; in assay [16], 1.36%; in assay [17] it was 1.47%; in assay [18], 2.78%. Also, the inhibition amounted to 3.5% in assay [19] and 2.62% in [20].
